Assay results from PubChem BioAssay AID1117361 (Southern Research Institute, 2015).
Among all 3,600 compounds or so, about 900 (25%) were called active. The rule behind the calls is not given here. Not all results are given here. Entries with a potency or affinity are not part of this list.

target: Protein Tat (Human immunodeficiency virus type 1 group M subtype B (isolate HXB2)) (UniProt P04608); test: inhibitors of Tat binding to TAR RNA, dose response, counter-screen for Vif-APOBEC3G degradation inhibitor project, biochemical, fluorescence polarization, FAM-labeled TAR RNA (AID 1117361); settings: outcome: dose series up to 100 µM unless noted; series mostly up to 100 µM

Compound | outcome
COc1ccc(Cc2nnc(NC(=O)CSc3ccccc3)s2)cc1 | inactive
C[C@@H]1CCCCO[C@H](CN(C)C(=O)c2ccccc2)[C@@H](C)CN([C@H](C)CO)C(=O)c2cc(NC(=O)NC3CCCCC3)ccc2O1 | inactive
CCOc1ccc(-n2c(=O)c3c(C)c(C)sc3n(CC(=O)NCc3ccco3)c2=O)cc1 | inactive
Cc1cccc(NC(=O)Cn2c(=O)n(Cc3ccco3)c(=N)c3c4c(sc32)COC(C)(C)C4)c1 | inactive
CCOC(=O)c1cc([N+](=O)[O-])cc([N+](=O)[O-])c1Sc1ncnc2nc[nH]c12 | inactive
CCCCn1c(N)c(N(CCC(C)C)C(=O)C2=NN(c3cc(C)ccc3C)C(=O)CC2)c(=O)[nH]c1=O | inactive
CC(=O)N(C1=C(Cl)C(=O)c2ccccc2C1=O)c1ccc(C(=O)O)cc1 | inactive
CCC(C(=O)OCC(=O)Nc1ccc(SC(F)F)cc1)c1ccccc1 (stereo unspecified) | inactive
CC(C)CC(c1nnnn1C1CCCCC1)N1CCN(c2ncccn2)CC1 (stereo unspecified) | inactive
Cc1ccc(C(c2nnnn2CC2CCCO2)N2CCN(C)CC2)cc1 (stereo unspecified) | inactive
CCC(=O)Nc1cc(C(=O)OCC(=O)c2ccccc2Cl)ccc1C | inactive
O=C(NCc1ccc(Cl)cc1)c1ccccc1Oc1ccccc1 | inactive
COC(Cc1nnc(SC)n1-c1ccc(Cl)cc1)OC | inactive
CCOC(=O)CSc1nc2c(sc(=S)n2-c2ccccc2OC)c(=O)n1Cc1ccco1 | inactive
O=C(O)c1ccc(-n2c(-c3cc(-c4ccco4)[nH]n3)n[nH]c2=S)cc1 | inactive
CCCn1c(Sc2nc3c(c(=O)[nH]c(=O)n3C)n2CCC)nc2c1c(=O)[nH]c(=O)n2C | inactive
CCC(C)n1cnc2c(c1=O)c1nc3ccccc3nc1n2-c1ccc2c(c1)OCCO2 (stereo unspecified) | inactive
CCCn1nnnc1-c1cccc(Cl)c1 | inactive
COc1ccc(C(=O)CSc2nnc3n2CCCN3C(=O)Nc2ccccc2)cc1 | inactive
CN(C)c1nc(N)nc(CSc2nc3c(c(=O)n(C)c(=O)n3C)n2Cc2ccccc2F)n1 | inactive
CC(=O)Nc1ccc(OCC(O)CNC2CCCC2)cc1 (stereo unspecified) | inactive
CC(=O)c1ccc(N2C(=NC(=O)C3CCCO3)SC3CS(=O)(=O)CC32)cc1 (stereo unspecified) | inactive
COc1ccccc1C1NC(c2ccccc2OC)C(C)C(=O)C1C (stereo unspecified) | inactive

Compound | outcome
O=C(c1cc2ccccc2oc1=O)N1CCN(c2ccc(N3CCOCC3)nn2)CC1 | inactive
O=C(c1cccnc1NCc1ccc(F)cc1)N1CCOCC1 | inactive
CCOc1ccc(C2NC(=O)C(C#N)=C(S)N2c2ccc(OC)cc2)cc1OC (stereo unspecified) | inactive
CC1(CCc2ccc3c(c2)OCO3)NC(=O)c2ccccc2N1 (stereo unspecified) | inactive
O=C(COc1ccccc1C(=O)O)Nc1ccc(SC(F)F)cc1 | inactive
CCOC(=O)c1c(NC(=O)c2cccs2)sc(C)c1C | inactive
CCCc1cc(=O)[nH]c(SCC(=O)Nc2cc3c(cc2C(C)=O)OCO3)n1 | inactive
Cc1cc(NC(=O)CCC(=O)N(CCC(C)C)C(C(=O)NC2CCCC2)c2cccnc2)no1 (stereo unspecified) | inactive
COc1ccc2c3c(c(=O)oc2c1OCC(=O)C(C)(C)C)CCCC3 | inactive
Cc1cc(C)c2nc(N3CCCN(C(=O)c4cnccn4)CC3)c(C#N)cc2c1 | inactive
NS(=O)(=O)c1cccc(NS(=O)(=O)c2ccc(/C=C/C(=O)OCC(=O)c3ccccc3)cc2)c1 | inactive
Cc1ccc(-n2nnnc2SCc2ccccn2)cc1C | inactive
Cc1cc(SCC2=NNC(=O)C2)c(Cl)cc1Cl | inactive
O=C(/C=C/c1ccco1)Nc1ccc(Oc2ccccc2)cc1 | inactive
O=C(/C=C/c1ccco1)NC(=S)Nc1ccc(C(=O)O)cc1 | inactive
CCC(=O)N1CCN(c2ccccc2NC(=O)c2cccc(C)c2)CC1 | inactive
O=C(CN1C(=O)CSC1=O)Nc1ccccc1N1CCOCC1 | inactive
Cc1cccc(NC(=O)CC2NC3CCCCC3NC2=O)c1 (stereo unspecified) | inactive
Cc1ccc2c(c1)CCCN2C(=O)c1cc(C)c(C)s1 | inactive
Cc1ccc(NC(=O)C(C)Sc2nc3nc(C)cc(C)n3n2)cc1 (stereo unspecified) | inactive
Cc1cc(C)n(-c2ncc(-c3ccccc3)nn2)n1 | inactive
C=CCOC(=O)CN1C(=O)c2ccccc2C1=O | inactive
O=C(NC1CCCCC1)c1sc(=S)n2c1[nH]c(=O)c1ccccc12 | inactive

Compound | outcome
Cc1ccc(-n2nnnc2SCn2nnc3ccccc3c2=O)cc1 | inactive
Cc1cccc(CCNC(=O)CCc2nc(-c3ccccc3F)no2)c1 | inactive
Cc1cc(C)nc(N(C#N)CN2C(=O)c3ccccc3S2(=O)=O)n1 | inactive
Nc1ccc(S(=O)(=O)c2cc(O)c3ccccc3c2O)cc1 | inactive
CCOC(=O)CS(=O)(=O)c1ccc2ccccc2c1 | inactive
CCc1cc(C=NC2CCCCC2)c(O)s1 | inactive
CN(C)NC(=S)NC1CCS(=O)(=O)C1 (stereo unspecified) | inactive
CCCOc1ccc2[nH]cc(C(=O)O)c(=O)c2c1 | inactive
Cc1ccc(Oc2ccc(/C=N/O)cn2)cc1 | inactive
O=S(=O)(Nc1ccc2c(c1)nc1n2CCN(Cc2ccccc2)C1)c1ccc(Cl)cc1 | inactive
COCCCNc1nc2c(c(=O)n(C)c(=O)n2C)n1Cc1cccc(OC)c1 | inactive
CCCCc1c(C)nc2ccc(Br)cc2c1SCCC#N | inactive
COc1ccc(C)cc1Nc1c2c(nc3ccccc13)CCC2 | inactive
COc1cc2ccccc2nn1 | inactive
CC(=O)Nc1nonc1NC(=O)CSC1=NCCS1 | inactive
CNC(=O)CN1C(=O)NC2(CCc3ccccc32)C1=O (stereo unspecified) | inactive
O=C(CSc1nnc(CN2CCOCC2)n1-c1ccccc1)Nc1ccc(Cl)cc1 | inactive
CC1(C)CC(=O)C2=C(C1)N(Cc1cccnc1)C(=O)C2(NC(=O)C1CC1)C(F)(F)F (stereo unspecified) | inactive
Cc1cc(C)cc(N(CCC#N)C(=O)CSc2nc3nc(C)cc(C)n3n2)c1 | inactive
Cc1c(C(=O)Nc2cccc([N+](=O)[O-])c2)csc1-c1ccccc1 | inactive
O=C(Nc1ccc(C(=O)N2CCOCC2)cc1)c1ccccc1[N+](=O)[O-] | inactive
O=C(C1CCN(S(=O)(=O)N2CCOCC2)CC1)N1CCN(Cc2ccc3c(c2)OCO3)CC1 | inactive
CN(CCO)CC(O)CN(c1ccccc1)c1ccccc1 (stereo unspecified) | inactive

Compound | outcome
COC(=O)c1c[nH]n2c(=O)c(Cc3ccc(F)cc3Cl)c(C)nc12 | inactive
CCOC(=O)c1c(Nc2ccccc2N)cc(C)nc1C | inactive
O=C(CCc1nc(-c2ccccc2F)no1)NC1CCCCCC1 | inactive
CCOc1ccc(N(CC(=O)Nc2ccccc2C(=O)NCc2ccco2)S(C)(=O)=O)cc1 | inactive
CC1CN(Cc2cc(=O)[nH]c(C3CC3)n2)CC(C)O1 (stereo unspecified) | inactive
Cn1c(Cn2c(=O)sc3ccccc32)nnc1SCC(=O)NCc1ccc(F)cc1 | inactive
Cc1cc(=O)oc2cc(OCC(=O)NCc3cccnc3)ccc12 | inactive
Fc1cc(F)cc(NC(=S)NCCCN2CCOCC2)c1 | inactive
COC(=O)c1ccccc1NC(=O)c1noc2c1CCC2 | inactive
COc1ccccc1NC(=O)CSc1nnc(C)n1CCc1ccccc1 | inactive
Cc1ccc(C2CC(c3cccc(Cl)c3)n3nc(N)nc3N2)cc1 (stereo unspecified) | inactive
COc1ccc(C2CC(c3cccs3)n3nc(N)nc3N2)cc1 (stereo unspecified) | inactive
CCOc1cc(C)nc(NCCc2ccc(OC)c(OC)c2)n1 | inactive
COc1cc(CNCCc2ccccc2F)ccc1OCc1ccc(Cl)nc1 | inactive
Cc1ccc(NC(=O)C(C)NC(=O)OCc2ccccc2)cc1C (stereo unspecified) | inactive
Cc1cc(=O)[nH]c2c1c(C)nn2C1CCCCC1 | inactive
O=C(CC1SCCNC1=O)Nc1ccc(Cl)cc1 (stereo unspecified) | inactive
Fc1cccc(-c2cc3nc4c(c(NCc5ccco5)n3n2)CCCC4)c1 | inactive
CSc1nc(NCCCO)c2c3c(sc2n1)CN(C)CC3 | inactive
CCC1=NN2C(=N)/C(=C\c3cccn3-c3cccc(Cl)c3)C(=O)N=C2S1 | inactive
COc1ccc(NC2CS(=O)(=O)CC2NCc2ccco2)cc1 (stereo unspecified) | inactive
COc1cccc(S(=O)(=O)N2CCN(c3ccccc3F)CC2)c1 | inactive
COc1ccccc1CNC(=O)COC(=O)c1ccc(NC(N)=O)cc1 | inactive

Compound | outcome
O=S(=O)(NCc1ccc2c(c1)OCO2)c1cccc(S(=O)(=O)N2CCOCC2)c1 | inactive
COCCN1Cc2cccc(C(=O)NCc3ccccn3)c2C1=O | inactive
Cc1cccc(N2CCN(CC(O)COc3ccc(Cl)cc3)CC2)c1 (stereo unspecified) | inactive
COCC(=O)NC1CCN(CC(=O)Nc2ccc(OC)cc2[N+](=O)[O-])CC1 | inactive
CC(=O)NS(=O)(=O)c1cccnc1Nc1cccc(Cl)c1 | inactive
CCc1nnc(NC(=O)c2ccc3c(c2)C(=O)N(C(C)(C)C)C3=O)s1 | inactive
N#Cc1cccc(Oc2ccc(S(=O)(=O)N3CCCC3)cn2)c1 | inactive
NC(=O)C1CCCN(CC(=O)Nc2ccccc2C(=O)NC2CC2)C1 (stereo unspecified) | inactive
COC(=O)Cc1cc(=O)n(-c2nc3ccccc3[nH]2)[nH]1 | inactive
Cc1cccc(N(CC(=O)N/N=C/c2ccc(OCC(=O)NCc3ccco3)cc2)S(C)(=O)=O)c1C | inactive
Cc1ccc(CNC(=O)COc2ccc3c(c2)CCC3)cc1 | inactive
CCc1ccc(CNCc2cccnc2)cc1 | inactive
CCn1c(CNc2ccc(C)cc2)nnc1SCC(=O)NCc1ccccc1 | inactive
COc1ccc(OC)c(-c2cc(C(=O)NCc3cccs3)no2)c1 | inactive
CC1(C)Oc2ccc(C(=O)NC3CCCC3)cc2N(CC(=O)N2CCOCC2)C1=O | inactive
COc1cc(SC)ccc1C(=O)Nc1c(C)cccc1C | inactive
CC(Oc1ccc(Cl)cc1)C(=O)Nc1ncccn1 (stereo unspecified) | inactive
O=C(CCc1c[nH]c2ccccc12)NC1CC1 | inactive
N[C@@H](Cc1c[nH]c2ccccc12)C(=O)O | inactive
